# Data: ChEMBL document CHEMBL4513216, “Probing the Open Global Health Chemical Diversity Library for Multistage-Active Starting Points for Next-Generation Antimalarials” (ACS Infect Dis, 2020)
# Out of some 69,000 compounds screened, about 8,600 (12%) showed an effect of 50% or more. The entries come from a sample that favours strong results as a whole.
# Tested on: Plasmodium berghei
# Assay: Screen against P. berghei liver stage (PbLuc), transformed with Luciferase, at 10uM
# Format: functional, HepG2
# Conditions: tested at 10 uM
row,Structure (SMILES),INHIBITION [%]
1,CCCS(=O)(=O)CCSc1cccc(C#N)c1,51.4
2,NC(=O)c1cccnc1N1C[C@H]2CC[C@@H](C1)N(Cc1ccccn1)C2=O,43.8
3,O=S(=O)(NCCCn1cncn1)c1ccc2c(c1)CCC2,-58.1
4,Cc1[nH]ccc1C(=O)NCc1ncoc1C,-17.3
5,O=C(Nc1cc2c(cc1Br)OCCO2)NC1CCS(=O)(=O)C1 (stereo unspecified),11.8
6,CCOCc1ccc(CNc2cncc(-n3cccn3)n2)cc1,80.6
7,O=C1CC(c2ccsc2)c2cnn(C3CCCC3)c2N1 (stereo unspecified),6.09
8,O=S1(=O)COCCN1Cc1ccc(Cl)c(Cl)c1,-12.5
9,O=C1CC2(CCN(Cc3ccncc3)C2)CN1c1cccc(F)c1 (stereo unspecified),-11.6
10,CN(Cc1cnn(C)c1)C(=O)NCC1CCS(=O)(=O)C1 (stereo unspecified),-22.3
11,Cn1c(CCN2CCN(c3ccc(O)cc3)CC2)nc2ccccc21,61.9
12,c1ccc(-c2noc(CN3CCC(c4ccn[nH]4)CC3)n2)cc1,35.1
13,COC(=O)CCCNC(=O)N1CCc2c(F)ccc(F)c2C1,28.7
14,Cc1nc(CN2CCCC(CCc3ccc(F)cc3F)C2)c[nH]1 (stereo unspecified),33.5
15,Fc1cnc(N2CCOC3(CCN(Cc4ccsc4)CC3)C2)nc1,71.6
16,CCc1noc(C2CCCCN2C(=O)c2cc(C)n(C)n2)n1 (stereo unspecified),52.4
17,Cc1nc2c(c(NC3CC3)n1)CCN(C(=O)CCO)CC2,56.7
18,c1cnc(-c2nc(CN3CCCC3Cn3cncn3)cs2)nc1 (stereo unspecified),27.6
19,CCN1CCC2(COCc3cnc(NCC4CC4)nc32)C1 (stereo unspecified),13.5
20,CS(=O)(=O)C1CCN(S(=O)(=O)c2ccc(F)c(F)c2)C1 (stereo unspecified),21.2
21,Cn1cccc1C(=O)N[C@@H]1CN(Cc2cccs2)[C@@H]2COC[C@@H]21,-4.88
22,Fc1ccc(CN[C@@H]2COC[C@H]2c2ccc(F)cc2)cc1,-27.1

row,Structure (SMILES),INHIBITION [%]
1,O=C(CCCNC(=O)Nc1ccc(F)cc1)Nc1cn[nH]c1,20.7
2,CC(CN1CCOCC1)NC(=O)N1CCCC1 (stereo unspecified),-15
3,CCCN1CCN(C(=O)c2ccc(Cl)cn2)[C@H]2CS(=O)(=O)C[C@H]21,37.6
4,O=C(c1ccco1)N1CCCC(c2cc(C(F)F)n3ncnc3n2)C1 (stereo unspecified),14.8
5,COCCN1C[C@H]2[C@@H](C1)N(C(=O)c1cccc(OC)c1)CC[C@H]2OC,9.63
6,CN(C)c1ncc(I)c(C2CCCN2C)n1 (stereo unspecified),-54.1
7,Cc1nc(CNC(=O)N(Cc2ccccc2)CC(C)(C)O)oc1C,28.6
8,CCOCC(=O)NC(C)c1cc(C)ccc1C (stereo unspecified),30.5
9,Cc1nc(C2CCN2c2ncccn2)cc(N(C)C)n1 (stereo unspecified),10.9
10,Cc1ccccc1NC(=O)Nc1c[nH]c(=O)[nH]c1=O,35.7
11,CCOCCN1CCN(C(C)c2nc(C3CC3)no2)CC1 (stereo unspecified),0.55
12,O=C(CO)N1C[C@H]2CN(Cc3cccc(F)c3)C(=O)[C@H]2C1,40.4
13,CS(=O)(=O)N1CCO[C@@H]2CCN(Cc3ccncc3)CC[C@H]21,23.6
14,COc1ccccc1CN(CC1CCCO1)C(=O)c1csnn1 (stereo unspecified),18.4
15,CC1CN(C(=O)c2cccc(OCc3cscn3)c2)CCO1 (stereo unspecified),39.75
16,O=C(N[C@@H]1CCN(c2nccc3ccccc23)C[C@H]1O)c1cnccn1,5.78
17,Cc1ccc(C(=O)NCc2cccnc2N(C)C)o1,12.35
18,CN(C)c1cc(CNc2ccc(S(=O)(=O)C(C)(C)C)nc2)ccn1,-1.35
19,CN(C)CCn1c(=O)oc2ccc(NC(=O)c3cc(Cl)c[nH]3)cc21,-31.6
20,CNC(=O)C1CN(C(C)C)CCN1c1nc(C)cc(C)n1 (stereo unspecified),3.48
21,O=C1CN(C(=O)OCc2ccccc2)CC(O)CN1Cc1ccco1 (stereo unspecified),34.3
22,O=S(=O)(NCCn1ccc(-c2ccccn2)n1)C1CCCCC1,40

row,Structure (SMILES),INHIBITION [%]
1,O=C1[C@H]2CN(c3ncccn3)C[C@H]2CN1Cc1ccncc1,4.71
2,COCC1CN(C(=O)Nc2cc(Cl)cc(Cl)c2)CCO1 (stereo unspecified),-42.9
3,NC(=O)N1CCC(NCc2cc(C(F)(F)F)ccc2Cl)CC1,17.8
4,Cc1cc(C(=O)N2CCCC3(COCCN(c4ncccn4)C3)C2)[nH]n1 (stereo unspecified),33.4
5,c1ccc(COC[C@H]2CC[C@H]3[C@H](CCN3Cc3ccccn3)O2)nc1,50.9
6,CC(=O)N[C@@H]1CN(S(=O)(=O)c2ccc(Cl)cc2)C[C@H]1O,-0.232
7,CCOc1ccc(NC(=O)c2cc3c([nH]c2=O)CCC3)cc1,-29.6
8,COCC(=O)NCC1(COc2cccnc2)C[C@@H](O)[C@@H](O)C1 (stereo partly specified),57.4
9,Cc1nn(C)c2nc(N(CCN(C)C)C3CCCC3)sc12,53
10,Cc1noc(C)c1CN1CCOCC12CCN(c1ncccn1)CC2,47.5
11,O=C(CCCNC(=O)c1cnccn1)Nc1ncc[nH]1,56.3
12,Cc1nc(Cn2c(=O)cnc3ccccc32)n(C)n1,17.6
13,COCCN1CCC12CCN(C(=O)c1ccsc1)CC2,-20.8
14,Cc1ccc(C(=O)N(C)CC(=O)NCC(F)(F)F)cn1,42
15,Cc1nccnc1N1Cc2cnn(Cc3ccc(F)cc3)c2C1,39.1
16,O=C(NCC1CCC(c2nnc(-c3cccnc3)o2)CC1)C1CC1 (stereo unspecified),50.8
17,CCN1CC(C(=O)NCCc2csc(-c3ccncc3)n2)CC1=O (stereo unspecified),-2.92
18,O=C(CC1[C@H]2CN(C(=O)CO)C[C@@H]12)Nc1cccnc1 (stereo partly specified),42.6
19,Cc1nn(C)c(C)c1OCC(=O)NCc1cccc(C(=O)O)c1,38.6
20,CN(C(=O)c1ccccc1Cl)C1CCN(c2ccccn2)CC1,28.6
21,Cc1nc(CN2CCO[C@H]3[C@H](OCC(=O)N(C)C)CC[C@@H]32)cs1,10.6
22,O=C(NC1CC1)c1cc2c(nc1O)CC(c1cccs1)CC2=O (stereo unspecified),75.2
